Bioassay records: PubChem, National Center for Advancing Translational Sciences (NCATS)
A selection: hits, their analogues and other compounds. The true share with any hit is near 19%.
TDP1 cell noCPT – qHTS for Inhibitors of human tyrosyl-DNA phosphodiesterase 1 (TDP1): qHTS in cells in absence of CPT | DT40 Tdp1-/- hTDP1 cells, no CPT, ATP luminescence, 48 h | Potency, µM (series often up to 46.2 µM), most hits filed as inhibitors | 15% of 420,000 active; also: nearly all actives have a fitted effect of over 55% in size
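Camptothecin absent (DMSO only). Human TDP1-complemented DT40 knockout cells, 400 cells/well, 37 °C for minimum 48 hr; ATP measured via CellTiter-Glo, 30 min dark incubation, luminescence.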
Gal4-VP16 FLuc – Gal4-VP16 reporter inhibition counter-screen | Drosophila S2 Gal4-VP16 UAS-luciferase, luminescence, 20 h | 3.5% of 310,000 active | Potency, µM (top dose mostly 53.6 µM), most hits filed as inhibitors;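 also: Gal4-VP16 expression switched on by copper sulfate through the metallothionein promoter; nearly all actives have a fitted effect of over 50% in size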
TDP1 block – inhibitors of human tyrosyl-DNA phosphodiesterase TDP1; Q9NUW8; recombinant TDP1, AlphaScreen DNA substrate cleavage; Potency, µM (titrated, usually from 130 µM), most hits filed as inhibitors; 0.28% of 350,000 active; AID 485290; also: nearly all actives have a fitted effect of over 40% in size
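Steps: enzyme plus compound, 15 min RT; add biotin/phosphotyrosine-FITC oligonucleotide (15 nM final), react 5 min; add donor/acceptor beads (10 ug/ml final), 10 min; read AlphaScreen. Tdp1 at 1 nM final.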
RORgamma inh – ROR gamma (mouse) transcription inhibition; AID 2551; 5.4% of 310,000 active; Drosophila S2 Gal4-RORgamma UAS-luciferase reporter, 20 h; P51450; Potency, µM (titrated, usually from 53.6 µM), hits mostly inhibitors; also: nearly all actives have a fitted effect of over 60% in size
Target sequence (P51450 whole entry, looked up, the tested form may be a part): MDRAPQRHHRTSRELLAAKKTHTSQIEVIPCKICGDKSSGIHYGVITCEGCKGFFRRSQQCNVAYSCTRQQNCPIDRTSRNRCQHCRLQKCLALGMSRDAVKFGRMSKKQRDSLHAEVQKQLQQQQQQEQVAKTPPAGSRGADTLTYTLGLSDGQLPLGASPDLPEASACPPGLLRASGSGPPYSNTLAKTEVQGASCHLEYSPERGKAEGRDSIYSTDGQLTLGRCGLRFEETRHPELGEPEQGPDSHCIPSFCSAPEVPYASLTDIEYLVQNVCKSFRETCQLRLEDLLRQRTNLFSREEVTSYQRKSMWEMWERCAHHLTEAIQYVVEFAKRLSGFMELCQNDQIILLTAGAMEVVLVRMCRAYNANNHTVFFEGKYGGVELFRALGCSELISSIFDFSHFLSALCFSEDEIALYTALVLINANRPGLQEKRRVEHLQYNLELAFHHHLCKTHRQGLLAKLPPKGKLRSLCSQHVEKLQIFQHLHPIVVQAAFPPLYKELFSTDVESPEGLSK
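Drosophila S2 cells stably expressing Gal4-DBD/mouse RORγ fusion under metallothionein promoter plus UAS-luciferase; compound 1 h, then 700 uM CuSO4 induction for 20 h at ambient temperature; inhibition read as reduced luminescence.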
TDP1 cell CPT – DT40-hTDP1 cell growth loss with CPT | chicken DT40 Tdp1-/-;hTDP1 cells + 20 nM CPT, ATP luminescence, 48 h | 12% of 420,000 active | Potency, µM (doses to about 46.2 µM), actives largely listed as inhibitors; also: nearly all actives have a fitted effect of over 55% in size
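Chicken DT40 Tdp1-/- cells complemented with human TDP1, 400 cells/well, exposed to compounds plus 20 nM camptothecin for at least 48 h at 37 C; viability read as ATP content by CellTiter-Glo luminescence.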
Numbers stand for hits; . = inactive; ? = inconclusive; / = no result shown; [ ] = remark or other dose. Calls follow the shape of the dose curve; as a rule, active = well fitted curve in the direction sought with a large enough effect; inconclusive = small, poorly fitted or top-dose-only effect, or another doubt; inactive = no such curve, though single readings can be large; an effect the other way counts as inactive or inconclusive.

SMILES	TDP1 cell noCPT	Gal4-VP16 FLuc	TDP1 block	RORgamma inh	TDP1 cell CPT
CS(=O)(=O)N(CC(=O)N1CCCC1)c1cc(Cl)ccc1Cl	.	.	/	.	.
CC(=O)Nc1ccc(CC(=O)Nc2ccc3c(c2)OC2(CCCC2)O3)cc1	.	/	/	/	.
COc1ccc(C(=O)NC2CCCc3ccccc32)cc1Br (configuration not stated)	?	.	.[0.0935 µM]	.	.
CN(C)S(=O)(=O)c1cc(NC(=O)CSc2ncc(C(F)(F)F)cc2Cl)ccc1Cl	16µM	.	.	?	15µM
CCCCCCn1nc(C(=O)OCC(=O)c2c(N)n(C)c(=O)n(C)c2=O)c2ccccc2c1=O	18µM	.	.	.	21µM
Cc1ccc(Cl)cc1N1CCN(C(=O)c2cnn(C(C)(C)C)c2C2CCN(C(=O)OC(C)(C)C)CC2)CC1	?	/	.	/	25.9µM
C/C(=N\Nc1nc(C)cc(C)n1)c1ccc(N2CCOCC2)cc1	?	.	.	11.2µM	?
CN(C)CCCN(C(=O)c1ccc2c(c1)CCCC2)c1nc2c(F)cccc2s1	23µM	.	.	?	21µM
CCCOc1ccc(C(=O)NC(=S)NNC(=O)c2c(-c3ccccc3)noc2C)cc1	?	?	.	3.98µM	23.1µM
COc1ccccc1OCC(=O)Nc1ccncc1	?	.	.	.	.
CCN(CC)CCOc1nnc(-c2ccc(OC)cc2)c2ccccc12	?	.	/	.	?
CCCOC(=O)c1ccc(NC(=O)/C=C/c2cccs2)cc1	18µM	.	.	?	?
Cc1ccc(NC(=O)CSc2nnc(-c3ccccn3)n2N)cc1F	.	.	.	.	.
C=C(CCC12O[C@H](C(=O)O)[C@@](O)(C(=O)O)[C@](C(=O)O)(O1)[C@H](OC(=O)/C=C/[C@@H](C)C[C@@H](C)CC)[C@H]2O)[C@@H](OC(C)=O)[C@H](C)Cc1ccccc1	/	.	.	.	/
Cc1nc2nc(-c3cccs3)[nH]c2cc1Br	16µM	/	/	/	?
CCc1ccccc1NC(=O)CNC(=O)c1n[nH]c(=O)c2ccccc12	.	/	.	/	.
CC1Cc2ccccc2N1S(=O)(=O)c1cccc(C(=O)NCCCO)c1 (configuration not stated)	.	.	.	.	.
Cc1cccc(N2C(=O)N(Cc3cc(=O)n4ccccc4n3)c3ccccc3S2(=O)=O)c1	25.9µM	/	.	/	?
COc1ccc(C2Nc3ccccc3C(=O)N2c2ccc(C)cc2)cc1COc1ccccn1 (configuration not stated)	.	.	.	.	?
Cc1ccc(C)c(OCCC(=O)NNC(=O)Cn2nc(C)cc2C)c1	.	/	.	/	.
O=C(NNc1nc2c(F)cccc2s1)c1ccccc1	.	?	.	?	.
CCOn1c(=O)c(-c2ccc(F)cc2)[n+]([O-])c2ccccc21	.	.	/	.	.
Cc1ccc(C(=O)Nc2nc(-c3nnn(-c4cccc(C(F)(F)F)c4)c3C)ns2)cc1	4.1µM	/	.	/	3.3µM
Cc1ccsc1-c1nc(CSCC(=O)N2CCN(c3ccccc3)CC2)c(C)o1	?	.	.	.	15µM
Cc1c(C(=O)N2CCC(C)CC2)cccc1[N+](=O)[O-]	.	.	.	.	.
CCOC(=O)c1c(NC(=O)CSc2c[nH]c3ccccc23)sc2c1CCCC2	?	?	.	?	?
CN(Cc1ccccc1)C(=O)c1cn(C)c2ccc(S(=O)(=O)N3CCCC3)cc2c1=O	.	.	.	.	.
CCOc1ccc(-c2nc(S(=O)(=O)c3ccccc3)c(NC)o2)cc1	.	.	.	.	.
CCOC(=O)c1ccc(N2C(=O)c3[nH]nc(-c4ccc(C)cc4)c3C2c2ccc(O)cc2)cc1 (configuration not stated)	?	/	.	/	?
